Assay results from PubChem BioAssay AID449741 (Southern Research Specialized Biocontainment Screening …, 2010).
Activity calls are given as the source filed them.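 How the source made its calls: active means inhibition above 30% at one or more tested concentrations in the dose response; inactive means inhibition below 30% at every tested concentration.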

Assay: PhoP-driven GFP expression inhibition, Typhimurium – GFP fluorescence, round 4, synthesized compounds, late-stage follow-up (AID 449741)
Settings: S. Typhimurium PhoP-regulated promoter-GFP fluorescence, 4 h; series mostly up to 150 µM

outcome, inactive:
N#Cc1ccc(CN2CCCN(C(=O)Nc3ccc(Cl)cc3)C2)cc1, S=C(NCc1ccc(Cl)cc1)Nc1ccncn1, S=C(NCc1ccc(Cl)cc1)Nc1ccc(I)cc1, S=C(NCc1ccc(Cl)cc1)NC1CCCCC1, S=C(NCc1ccc(Cl)cc1)Nc1ccccc1Br, FC(F)(F)c1ccc(NC(=S)NCc2ccc(Cl)cc2)cc1, S=C(NCc1ccc(Cl)cc1)Nc1ccccc1I, S=C(NCc1ccc(Cl)cc1)NC1CCOCC1, COc1cccc(CNC(=S)Nc2ccncc2)c1, O=C(Nc1ccc(Cl)cc1)N1CCCN(Cc2cccc(Br)c2)C1, O=C(Nc1ccc(Cl)cc1)N1CCCN(Cc2cccc(F)c2)C1, S=C(NCc1ccc(Cl)cc1)Nc1cccc(Br)c1, FC(F)(F)c1ccccc1NC(=S)NCc1ccc(Cl)cc1, S=C(NCc1ccccc1)NCc1ccc(Cl)cc1, CN1CCN(C(=S)NCc2ccc(Cl)cc2)CC1, O=C(NC1CCCCC1)N1CCCN(Cc2ccccc2F)C1, S=C(NCc1ccc(Cl)cc1)Nc1ccccn1, Cc1ccccc1NC(=O)N1CCCN(Cc2ccccc2F)C1, S=C(NCc1ccc(Cl)cc1)NN1CCOCC1, O=C(Nc1ccc(Cl)cc1)N1CCN(Cc2ccccc2F)C1
